rRNA inh HTS = reduced GFP signal of wild-type E. coli, primary screen, bacterial rRNA inhibitor project, GFP/RFP fluorescence, OD600, single point; hit rate 1.6% among 350,000; E. coli WT GFP vs humanized-ribosome RFP mutants, 24 h; stronger effect = lower value; DMSO median 0, no signal -100; GFP signal change (wild-type ribosome), % (concentration not given with the values);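 active = significant combined selectivity score with lowered wild-type GFP, culture density cut under 30%, mutant RFP and density less affected; inactive = any of these conditions unmet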
ADAM10 inh = human ADAM10 inhibitors, primary screen, biochemical, QFRET, HTS; Disintegrin and metalloproteinase domain-containing protein 10 (Homo sapiens), O14672; inhibition, % at 7 µM; AID 720582, 2013; hit rate 0.62% among 370,000; recombinant ADAM10, EDANS/DABCYL FRET peptide cleavage, 3 h;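 active = inhibition above a per-campaign cutoff equal to the mean of compounds falling between control-based bounds plus 3 SD, cut at about 20% in these data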;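 also: 0% = DMSO wells while the 100% control is not disclosed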
Target sequence (O14672 214-748 limits assumed): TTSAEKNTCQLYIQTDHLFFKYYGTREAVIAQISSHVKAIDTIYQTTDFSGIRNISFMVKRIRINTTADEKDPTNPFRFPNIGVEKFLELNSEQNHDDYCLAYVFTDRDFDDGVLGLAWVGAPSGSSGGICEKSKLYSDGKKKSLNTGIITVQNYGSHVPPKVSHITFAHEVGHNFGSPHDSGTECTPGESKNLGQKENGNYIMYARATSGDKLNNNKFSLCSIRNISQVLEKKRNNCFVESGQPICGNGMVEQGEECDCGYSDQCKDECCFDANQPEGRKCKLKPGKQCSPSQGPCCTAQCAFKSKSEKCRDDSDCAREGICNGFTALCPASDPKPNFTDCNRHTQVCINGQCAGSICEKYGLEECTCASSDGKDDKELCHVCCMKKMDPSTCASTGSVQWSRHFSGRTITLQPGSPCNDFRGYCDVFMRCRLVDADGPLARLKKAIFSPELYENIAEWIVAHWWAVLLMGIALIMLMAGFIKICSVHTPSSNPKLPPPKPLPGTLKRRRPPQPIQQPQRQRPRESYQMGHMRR
ADAM17 inh = ADAM17 inhibitors, primary screen, biochemical, QFRET. Disintegrin and metalloproteinase domain-containing protein 17 (Homo sapiens), P78536. recombinant ADAM17, EDANS/DABCYL FRET peptide cleavage. inhibition, % at 6.95 µM. hit rate 0.83% among 370,000. AID 720648, 2013;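 active = inhibition above the mean of compounds lying between control limits plus 3 SD, set per campaign, cut at about 8.5% in these data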;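 also: 0% = DMSO-only wells as the low control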
KLK7 zymogen act = proKLK7 zymogen activators, primary screen, biochemical, fluorescence intensity. Kallikrein-7 (Homo sapiens), P49862. purified proKLK7, EDANS-DABCYL substrate fluorescence; 100% is mature enzyme control, 0% vehicle. activation, % at 7 µM. hit rate 0.9% among 370,000. AID 652039, 2013;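 active = activation above the mean of all tested compounds plus 3 SD, computed per campaign excluding outliers beyond control limits, cut at about 13% in these data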
FGF22 binding = binders of human FGF22 protein, primary screen, FGF22 synaptogenesis inhibitor project, biophysical, thermal shift, single point; Fibroblast growth factor 22 (Homo sapiens), Q9HCT0; recombinant FGF22 thermal shift, SYPRO orange fluorescence; percent of sucrose octasulfate shift, DMSO zero; activity (Tm shift, normalised), % at 9.99 µM; hit rate 1.5% among 340,000; AID 651658, 2012;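 active = mean Tm shift, scaled 0 neutral to 100 positive control, at about 1.3% or above, every replicate too, limit read from the data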
KLK7 act conf = proKLK7 zymogen activators, confirmation, biochemical, fluorescence intensity, triplicate; purified proKLK7, EDANS-DABCYL substrate fluorescence; scaled: vehicle 0, mature enzyme 100; shares compounds with KLK7 zymogen act; hit rate 68% among 3,200; activation, % at 7 µM;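 active = activation, as change over the incubation, above the mean of all tested compounds plus 3 SD, cut at about 13% in these data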
EDANS-DABCYL int = EDANS-DABCYL substrate optical interference, artefact control for kallikrein-7 zymogen activator project, biochemical, fluorescence intensity, high throughput; shares compounds with KLK7 zymogen act; no enzyme, 4 h; solvent 0%, active enzyme control 100%; activation, % at 7 µM; hit rate 80% among 3,200; AID 686952, 2013;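 active = activation above the all-compound mean plus 3 SD, ignoring values outside control-based bounds, cut at about 4.8% in these data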;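 also: value is the 4 h activation minus the activation read at time zero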
Active calls of the source: *; i = inactive; · = no result given. The list is not random: actives were taken first. Their share in the collection is about 3.8%.

SMILES | rRNA inh HTS | ADAM10 inh | ADAM17 inh | KLK7 zymogen act | FGF22 binding | KLK7 act conf | EDANS-DABCYL int
N#CC(Sc1ccccn1)c1ccc(Cl)cc1 (stereo unspecified) | 17 | -120 | -40 | 16* | 0 | 10 | 12*
CO[C@@H]1CN(C)C(=O)c2ccc(NC(=O)C3CCC3)cc2OC[C@@H](C)N(C(=O)NC(C)C)C[C@H]1C | 3 | · | · | · | 0 | · | ·
C[C@H]1COc2c(N3CCN(C)CC3)c(F)cc3c(=O)c(C(=O)O)cn1c23 | · | i | -458 | 172* | 0 | 55* | 56*
COc1cccc(C(=O)Nc2ccc3c(c2)C(=O)N(C)C[C@H](OC)[C@@H](C)CN[C@H](C)CO3)c1 | 2 | · | · | · | 0 | · | ·
O=C1c2ccccc2NC(c2ccc(O)cc2)N1Cc1ccco1 (stereo unspecified) | · | i | -236 | 24* | · | 9 | 7.1*
COc1ccc(-c2cc(C(F)F)n3ncc(C(=O)NCCCN4CCCC4=O)c3n2)cc1 | -7 | i | -127 | 2 | 0 | · | ·
CNc1cc(-c2cccc(OC)c2F)nc2ccnn12 | 6 | i | -392 | 38* | 0 | 28* | 27*
COC(=O)C1=CN(c2ccc(OC)cc2OC)C(N)=C(C#N)C1c1ccccc1F (stereo unspecified) | 2 | -109 | -29 | 114* | 0 | 19* | 41*
Cc1c(-c2cccc(NC(=O)c3ccco3)c2)nc2ncccn12 | -5 | i | i | 91* | 44* | 69* | 81*
Nc1cc2sc(-c3ccc(C(=O)O)cc3)nc2cc1Cl | -33* | i | i | 51* | 1 | 68* | 75*
CO[C@H]1CN(C)C(=O)c2cc(NS(C)(=O)=O)ccc2OC[C@@H](C)N(CCC(F)(F)F)C[C@@H]1C | -2 | · | · | · | 0 | · | ·
CS(=O)(=O)NN1C(=O)c2ccccc2NC1c1cccc(O)c1 (stereo unspecified) | 9 | i | -283 | 63* | 0 | 17* | 19*
COc1cc(/C=C2\Oc3cc(O)ccc3C2=O)ccc1O | · | -115 | -29 | 55* | 0 | 36* | 36*
Cc1cc(NC(=O)CSc2ncc(CO)n2Cc2ccc(F)cc2)no1 | 8 | 4 | -6 | 0 | 0 | · | ·
CCN1CC=C2C(C#N)=C(N)C(C#N)(C#N)C(CCc3ccccc3)C2C1 (stereo unspecified) | · | i | -198 | 30* | · | 15* | 16*
Nc1ccc(-c2nc3ncccc3o2)c(Cl)c1 | -9 | i | -250 | 4 | 0 | · | ·
CC(C)NC(=O)COc1ccc2c(c1)C(=O)CC(C)(C)O2 | 7 | i | -421 | 37* | 0 | 81* | 85*
COc1ccc2c3c([nH]c2c1)[C@@H](CO)N(C(=O)c1ccc(F)cc1)CC31CN(C(=O)Nc2ccc(F)cc2)C1 | -6 | · | · | · | · | · | ·
Cc1noc(C)c1NC(=O)N[C@@H]1C=C[C@@H](CC(=O)NCc2ccc(Cl)c(Cl)c2)O[C@H]1CO | -2 | · | · | · | 0 | · | ·
COc1ccc(CCN(C)C(=O)c2cc(-c3ccccc3)nc3ccccc23)cc1OC | -9 | -6 | -1 | 0 | 0 | · | ·
C[C@@H]1CN([C@H](C)CO)C(=O)Cc2cc(NC(=O)NC3CCCCC3)ccc2O[C@@H]1CN(C)S(=O)(=O)c1ccccc1 | -1 | · | · | · | 0 | · | ·
CCN(CC)CCN1C(=O)c2ccccc2NC1c1ccc(F)cc1 (stereo unspecified) | -3 | i | -403 | 92* | · | 37* | 34*
CCOc1ccc(NC(=O)CN2CCN(c3ccccc3C)CC2)cc1S(=O)(=O)N1CCCC1 | -14 | -4 | -3 | 0 | 0 | · | ·
C[C@@H]1CN([C@@H](C)CO)C(=O)c2cc(NC(=O)Nc3ccc4c(c3)OCO4)ccc2O[C@@H]1CN(C)Cc1ccccc1 | -1 | · | · | · | 0 | · | ·
O=Cc1c(SCCO)nc2ccccn2c1=O | 5 | -8 | -6 | 31* | 0 | 23* | 24*
SMILES | rRNA inh HTS | ADAM10 inh | ADAM17 inh | KLK7 zymogen act | FGF22 binding | KLK7 act conf | EDANS-DABCYL int
CCc1nn(CC(=O)NCCN2CCOCC2)c(=O)c2cc3c(OC)cccc3n12 | 14 | i | i | 27* | 0 | 19* | 28*
CC1CCCCN1Cc1c(O)ccc2c(=O)c(-c3ccc(Cl)cc3)coc12 (stereo unspecified) | -7 | i | -271 | 17* | 0 | 27* | 26*
O=C(NCC1CC1)[C@H]1[C@H](CO)[C@H]2Cn3c(ccc(-c4ccccc4F)c3=O)[C@@H]1N2Cc1cccnc1 | 0 | · | · | · | 0 | · | ·
CCc1ccc2nc3nc(C)cc(C)c3c(N)c2c1 | 0 | i | -225 | 32* | 0 | 32* | 40*
Cc1ccccc1S(=O)(=O)N1CC[C@@H]2[C@H](CO)Nc3ccc(-c4cccc(F)c4)cc3[C@@H]21 | -2 | · | · | · | 0 | · | ·
COc1cccc(-c2cnc3c(c2)C(=O)N([C@@H](C)CO)C[C@@H](C)[C@@H](CN(C)C(C)=O)O3)c1 | 7 | · | · | · | 0 | · | ·
COc1ccc2c(c1)cc1n2CCN=C1NCCO | · | -203 | -54 | 17* | · | 20* | 27*
O=C(COC(=O)c1ccccc1NCCO)Nc1ccc(S(=O)(=O)NC2=NCCCCC2)cc1 | 1 | i | i | 23* | 0 | -32 | -21
Cc1ccc(NC(=S)NNC(=O)CSc2nc3ccccc3c(=O)n2-c2ccc(Cl)cc2)cc1 | · | 15 | 5 | 0 | · | · | ·
COc1ccc(CNC(=O)C[C@@H]2C[C@@H]3c4cc(NS(C)(=O)=O)ccc4O[C@@H]3[C@H](CO)O2)cc1 | 1 | · | · | · | 0 | · | ·
C[C@H](O)[C@@H]1C(=O)N2CCc3c([nH]c4ccccc34)[C@@H]2C[C@@H]1N(C)Cc1ccc(Cl)cc1 | 0 | i | -248 | 52* | 0 | 13* | 13*
COc1cc2cc(CN(Cc3nnnn3Cc3ccccc3)CC3CCCO3)c(=O)[nH]c2cc1OC (stereo unspecified) | · | i | -307 | 41* | · | -5 | -11
COc1cccc(-c2ccc3c(c2)C2CC3CCN2C(C)=O)c1 (stereo unspecified) | -5 | -9 | -3 | 0 | 0 | · | ·
CCn1c(=N)c(C(=O)NC)cc2c(=O)n3cccc(C)c3nc21 | · | i | i | 76* | · | 67* | 73*
COc1ccc(C2=NS(=O)(=O)N(C)C(C(=O)NC3CCCCC3)=C2)cc1OC | 4 | -12 | -2 | 13* | 0 | 1 | 1
